# Tau fibril FP = inhibitors of human tau fibril formation; P10636; K18 P301L tau heparin fibrillization, Alexa594 FP, 6 h; Potency, µM (series often up to 57.7 µM), without a hit: at the top dose activity, negative = inhibition, actives largely listed as inhibitors; 280,000 compounds, 0.39% hits; also: nearly all actives have a fitted effect of over 55% in size
# Target sequence (P10636 561-689 P618L limits assumed): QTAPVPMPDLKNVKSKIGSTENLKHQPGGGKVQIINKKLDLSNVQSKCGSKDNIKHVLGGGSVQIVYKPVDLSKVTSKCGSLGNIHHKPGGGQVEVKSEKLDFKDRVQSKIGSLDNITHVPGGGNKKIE
#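 Human K18 P301L fragment (15 uM unlabeled plus 0.24 uM Alexa 594-labeled) in 100 mM sodium acetate pH 7 with compound, aggregation induced by 20 uM heparin for 6 hr at 37 C. ThT (30 uM) added for 1 hr, then Alexa 594 FP read.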
# Tau fluor counter = counter-screen for tau fibril formation inhibitors; tau K18 P301L Alexa594 fluorescence, heparin fibrillization; Potency, µM (highest dose often 57.7 µM), without a hit: top-dose activity change, negative = decrease; 280,000 compounds, 0.93% hits; AID 1463; also: nearly all actives have a fitted effect of over 55% in size
#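 Human K18 P301L tau (15 uM unlabeled plus 0.24 uM Alexa 594-labeled, final) in 100 mM sodium acetate pH 7 was mixed with compound and 20 uM heparin and incubated 6 hr at 37 C.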
# TexasRed fluor = alters Texas Red total fluorescence, flagging assay interference; TRb/SRC2 Texas Red total fluorescence interference; Potency, µM (top dose mostly 106 µM), without a hit: top-dose fluorescence change, negative = quenching; 280,000 compounds, 0.29% hits; AID 1479; active = well fitted curve in either direction with a large enough effect; inconclusive = small, poorly fitted or top-dose-only effect
#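 Human TRβ ligand-binding domain (0.6 uM) and Texas Red SRC2 peptide (20 nM) in Tris buffer with 1 uM T3 and 5% DMSO were incubated with pinned compound for 5 hr at ambient temperature. Total fluorescence was computed as S + 2P (555/632 nm).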
# TRb SRC2 PPI = inhibitors of human thyroid hormone receptor beta-SRC2 interaction; TRbeta-SRC2 peptide binding, fluorescence polarization; receptor liganded with 1 µM T3; P10828; Potency, µM (top dose mostly 106 µM), for the others: at the top dose activity change, negative = inhibition, usual class: inhibitors; 280,000 compounds, 0.065% hits; AID 1469;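 also: plate controls were bound peptide for no effect and peptide without receptor for full effect; nearly all actives have a fitted effect of over 50% in size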
#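 Compounds were added to 0.6 uM TRb ligand-binding domain and 20 nM Texas Red-labeled SRC2 peptide in Tris buffer containing 1 uM T3, incubated 5 hr at ambient temperature, then read by fluorescence polarization.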
# Tau ThT inhib = inhibitors of human tau fibril formation, thioflavin T binding; P10636; recombinant tau K18 P301L, heparin-induced fibrillization, ThT fluorescence; Potency, µM (series often up to 57.4 µM), inactives show at the top dose activity, negative = inhibition, hits mostly inhibitors; 270,000 compounds, 2.1% hits; also: nearly all actives have a fitted effect of over 55% in size
#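 Fibril formation assay: tau K18 P301L at 15 uM with trace Alexa 594 label, heparin inducer 20 uM, pH 7 sodium acetate buffer, 37 C for 6 hr; endpoint ThT signal.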
# * hit, by the source's call; ? = inconclusive; / = not tested or not shown; [ ] = another dose, or the depositor's remark. The list is not random: actives were taken first. Their share in the collection is about 3%. Unless noted, calls follow the shape of the dose curve; as a rule, active = well fitted curve in the direction sought with a large enough effect; inconclusive = small, poorly fitted or top-dose-only effect, or another doubt; inactive = no such curve, though single readings can be large; an effect the other way counts as inactive or inconclusive. Unless noted, % is scaled to controls: 0 for no effect and ±100 for the full control effect; potency is read from the fitted curve at half-maximal effect.
SMILES,Tau fibril FP,Tau fluor counter,TexasRed fluor,TRb SRC2 PPI,Tau ThT inhib
CC(C)CS(=O)(=O)c1oc(-c2ccc(F)cc2)nc1S(=O)(=O)c1ccccc1,?,-14.7%,?,-1.0%,?
Cc1cc(C)c(C(=O)/C=C/c2ccco2)c(=O)[nH]1,?,-22.9%,-0.1%,-0.5%,22.4µM*
CC1=C(C(=O)Nc2ccccc2C)C(c2ccccn2)n2nc(SCc3ccccc3F)nc2N1 (stereo unspecified),-13.3%,-9.1%,-1.1%,-3.0%,-4.4%
NC(=O)NC(CC(=O)NCCc1ccc(S(N)(=O)=O)cc1)c1ccc(Cl)cc1 (stereo unspecified),-5.8%,-3.6%,-1.4%,-0.3%,-0.7%
CCCCCC(=O)Nc1ccc2ccccc2c1,-2.0%,-2.8%,0.7%,3.0%,-1.6%
Cc1nn(-c2ccccc2)c2sc(C(=O)Nc3cccc(Cl)c3)cc12,3.16µM*,?,-0.2%,-3.1%,?
CC[n+]1c(/C=C/C=C/N(C(C)=O)c2ccccc2)sc2ccccc21,?,8.91µM*[fluorescent],16.3%,6.4%,11.2µM*
COC(=O)C1(C(=O)OC)CC(CO)C(=O)[C@H]1c1ccccc1 (stereo partly specified),4.1%,0.4%,0.7%,5.3%,?
COC(=O)c1sccc1S(=O)(=O)N(CC(=O)NCc1ccccc1)c1ccccc1,2.9%,-2.1%,-4.1%,-3.0%,0.8%
COCCNC(=O)c1c[nH]c2ccc(S(=O)(=O)N3CCc4ccccc43)cc2c1=O,?,?,-1.8%,-5.3%,-0.5%
CCOC(=O)c1ccc(NC(=O)CSc2nc3ccccc3c(=O)n2CCNC(C)=O)cc1,-12.5%,-1.3%,-2.5%,-2.1%,10.4%
COCCNC(=O)C1CCN(Cc2cc3ccccc3n2Cc2ccc(C)cc2)CC1,-8.2%,-10.9%,0.0%,-6.9%,3.6%
N#CC1=C2SCN(Cc3ccccc3)CN2C(=O)CC1c1ccccc1F (stereo unspecified),?,-16.3%,-4.0%,11.3%,?
Cc1nn(-c2ccccc2)c2c1N(CC(=O)N1CCN(c3ccccc3F)CC1)C(=O)CS2,2.9%,-5.3%,?,-10.4%,-14.1%
CC1CCN(c2nc(Cl)nc(Nc3ccc([N+](=O)[O-])cc3)n2)CC1,?,8.91µM*[quencher],-3.2%,-5.0%,?
COc1ccc(C(=O)c2sc(Nc3cccc(OC)c3)c(C(=O)Nc3cccc(C)c3C)c2N)cc1,-7.8%,?,-1.6%,-2.0%,17.8µM*
CC(=O)N(C1=C(N2CCOCC2)C(=O)c2ccccc2C1=O)c1ccc(C(=O)O)cc1,?,17.8µM*[quencher],-0.5%,1.5%,14.1µM*
COc1ccc2cc(C3CC(c4ccco4)=NN3S(C)(=O)=O)c(Cl)nc2c1 (stereo unspecified),1.2%,-20.6%,0.6%,-4.1%,?
CC(C)C(=O)N1CCN(c2ccc(NC(=O)c3ccc([N+](=O)[O-])o3)cc2)CC1,-5.6%,?,-1.2%,8.8%,5.01µM*
CC1CCN(S(=O)(=O)c2ccc3c(c2)N(CC(=O)Nc2ccc(F)c(Cl)c2)C(=O)CO3)CC1,?,?,-0.7%,-1.5%,7.3%
Cc1ccc(CCNC(=O)c2c[nH]c3ccc(S(=O)(=O)Nc4ccc(C)cc4C)cc3c2=O)cc1,4.47µM*,?,-60.8%,-18.7%,5.8%
Cc1cc(/C=C2/C(=O)N(C)C(=S)N2C)ccc1N1CCCC1,-3.3%,?,1.8%,-0.6%,3.98µM*
Cc1nn(-c2ccccc2)c(C)c1/C=N/n1cnnc1,-10.4%,-7.8%,0.4%,-3.6%,-5.3%
c1ccc(-c2csc(NNC3=NCCCCC3)n2)cc1,25.1µM*,?,-0.8%,-1.5%,25.1µM*
CCOC(=O)c1nc(N)c(=O)n(-c2ccccc2)n1,-3.1%,2.8%,-2.1%,2.4%,-8.8%
O=C1CC(Nc2ccc(N3CCOCC3)cc2)C(=O)N1c1ccccc1 (stereo unspecified),-5.4%,-18.7%,3.4%,-5.7%,15.8µM*
Cc1ccccc1Nc1nc(-c2sc(NC(=O)c3ccc([N+](=O)[O-])cc3)nc2C)cs1,2.2%,10µM*[quencher],1.5%,1.8%,3.98µM*
O=C(/C=C/c1ccco1)Nc1cccnc1Cl,?,-18.1%,-0.4%,-6.7%,?

# Bioassay records from PubChem.
